Compounds without any hit were thinned out: in the full panel of roughly 83,000, 20% have a hit.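 Growth was measured after 48 h exposure to one concentration of compound in 96-well plates. Values under 10 count as active.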 Active and inactive are the calls of the source.
Key:
Assay in all cases: NCI-60 one-dose screen, 48 h (100 = growth as untreated, 0 = no growth, -100 = all killed)
[1] = system: HCT-15 colon; details: 10 µM unless noted
[2] = system: HT29 colon; details: 10 µM unless noted
[3] = system: SNB-75 CNS; details: 10 µM unless noted
[4] = system: SNB-19 CNS; details: 10 µM unless noted
[5] = system: U251 CNS; details: 10 µM unless noted
[6] = system: PC-3 prostate; details: 10 µM unless noted
[7] = system: SK-MEL-5 melanoma; details: 10 µM unless noted
[8] = system: UACC-62 melanoma; details: 10 µM unless noted
[9] = system: SK-MEL-28 melanoma; details: 10 µM unless noted
[10] = system: LOX IMVI melanoma; details: 10 µM

Measured: growth

O=C(O)c1ccc(-c2ccc(/C=N/NC(=O)c3[nH]c4ccc(Br)cc4c3-c3ccccc3)s2)cc1
active: [1] -34.6% | [2] -7.12% | [3] -11.3% | [7] -49.6% | [8] -51.9%
inactive: [4] 14.4% | [5] 14.5% | [6] 18.7% | [9] 11.9%

O=C1c2c(c3c4cc(F)ccc4oc3c3[nH]c4ccc(Br)cc4c23)C(=O)N1O
active: [3] -13.7% | [7] 6.06%
inactive: [1] 48.1% | [2] 68.6% | [4] 14.2% | [5] 18.5% | [6] 20.2% | [8] 18.6% | [9] 43.6%

NS(=O)(=O)c1ccc(N=Nc2c(O)n(CC(=O)Nc3ccccc3)c3ccccc23)cc1
active: [2] 2.37% | [5] -15.1% | [9] -2.1%
inactive: [1] 16% | [3] 42.2% | [4] 20.2% | [6] 20.8% | [7] 24.6% | [8] 22.1%

N#Cc1c(-c2ccc(Cl)cc2)nc2n[nH]c(-c3ccc(Cl)cc3)c2c1-c1cccs1
inactive: [1] 41.9% | [2] 47% | [3] 77.5% | [4] 75.1% | [5] 58.6% | [6] 34.3% | [7] 40.8% | [8] 60.9% | [9] 76.1%

CC(=O)Oc1ccc(/C=C/C(=O)N[C@@H](Cc2ccccc2)C(O)C(=O)NCc2ccccc2)cc1OC(C)=O (some centres not stated)
inactive: [1] 78.1% | [2] 113% | [3] 61.3% | [4] 83.5% | [5] 73.8% | [6] 76.9% | [7] 81.8% | [8] 96.1% | [9] 88.4%

COc1cc(-c2nc3cc(Cl)c(Cl)cc3[nH]2)ccc1OCc1nnc(-c2cccs2)o1
inactive: [1] 25.8% | [2] 58.2% | [3] 114% | [4] 65.8% | [5] 71.1% | [6] 50% | [7] 44.6% | [8] 21.3% | [9] 31.4%

C=C1CC[C@@H]2[C@]3(C)COC(c4cn[nH]c4-c4ccc(C)cc4)O[C@@H]3CC[C@@]2(C)[C@@H]1C/C=C1/C(=O)OCC1O (some centres not stated)
inactive: [3] 87.8% | [4] 37.7% | [6] 37.6%
active: [1] -72.9% | [2] -6.69% | [5] -63.3% | [7] -63.9% | [8] -31.3% | [9] 6.8%

C=C1CCC2C3(C)COC(c4cccc(F)c4)OC3CCC2(C)C1C/C=C1/C(=O)OCC1O (configuration not stated)
inactive: [3] 54.1% | [4] 30.1%
active: [1] -23.6% | [2] -1.9% | [5] -90% | [6] -17.5% | [7] -19.3% | [8] 2.91% | [9] -26.2%

OCNc1ccc(-n2cnc3cc(-c4ccc(O)cc4)ccc32)cc1C(F)(F)F
active: [7] 3.27%
inactive: [1] 15.5% | [2] 21.2% | [3] 17.6% | [4] 35.2% | [5] 16.8% | [6] 45.6% | [8] 33.5% | [9] 27.5%

COc1cc2c(c(OC)c1OC)C(=O)CC(c1cccc(NC(=O)c3cccc(NC(=O)[C@H](C)NC(=O)OC(C)(C)C)c3)c1)O2 (some centres not stated)
inactive: [1] 44.2% | [2] 62.2% | [3] 64.6% | [4] 78.8% | [5] 78.1% | [6] 45.6% | [7] 25.9% | [8] 39.7% | [9] 85.6%

O=C(/C=C/c1ccc(-c2ccccc2)cc1)c1nc2ccccc2n1Cc1ccc(Br)cc1
inactive: [1] 37.3% | [2] 41.6% | [3] 56.8% | [4] 57.8% | [5] 27.4% | [6] 48.2% | [7] 72.2% | [8] 50.2% | [9] 58.5%

CC(=O)Nc1cccc(Nc2nc(N[C@H]3CCCc4ccccc43)c3ccccc3n2)c1
inactive: [1] 97.5% | [2] 104% | [3] 90.6% | [4] 96.9% | [5] 105% | [6] 115% | [7] 105% | [8] 92% | [9] 104%

O=C(Nc1cccc(-n2cnc3cc(-c4ccc(O)cc4)ccc32)c1)C1CC1
inactive: [1] 11.9% | [4] 32.9% | [6] 47% | [8] 38.5% | [9] 54.3%
active: [2] 8.01% | [3] -5.51% | [5] 9.54% | [7] 7.19%

CNC(=O)c1cccc(NC(=O)c2ccc3c(c2)nnn3/C(C#N)=C/c2ccccn2)c1
inactive: [3] 73% | [4] 71%
active: [1] -31.3% | [2] -84.4% | [5] -12.4% | [6] 2.89% | [7] -13.4% | [8] -86.6% | [9] -76.6%

C/C(=N\N=C1/C(=O)Nc2ccc(Cl)cc21)c1ccc2c(c1)Nc1ccccc1S2
active: [1] 0.895% | [2] -31.1% | [3] 8.6% | [5] -32.1% | [6] -5.59% | [7] -15.6% | [9] -48.9%
inactive: [4] 18.7% | [8] 13.5%

Nc1cc2ccccc2c(=O)n1NC(=O)c1ccc(I)cc1
inactive: [1] 102% | [2] 101% | [3] 70% | [4] 95.6% | [5] 97.4% | [6] 100% | [7] 101% | [8] 93.2% | [9] 103%

N#Cc1c(-c2cccc(Cl)c2Cl)cc(-c2ccc3ccccc3c2)[nH]c1=O
inactive: [1] 69.6% | [2] 121% | [4] 39.2% | [6] 44.4% | [7] 85.7% | [8] 76.2% | [9] 92.8%
active: [3] -12.7% | [5] 6.58%

O=C(O)c1cccc(-c2ccc(/C=N/NC(=O)c3[nH]c4ccc(Br)cc4c3-c3ccccc3)s2)c1
inactive: [1] 17.4% | [2] 69% | [3] 29.6% | [4] 26.2% | [5] 27% | [6] 56.9% | [7] 30.1% | [8] 19.5% | [9] 44.2%

CC(=O)Nc1cccc(-c2nc3cc(-c4ccc(O)cc4)ccc3n2C)c1
inactive: [1] 41.6% | [2] 62.6% | [3] 62.5% | [4] 51.2% | [5] 58.7% | [6] 47.9% | [8] 15.7% | [9] 27.3%
active: [7] -9.75%

C=C1CC[C@@H]2[C@]3(C)COC(c4cn(-c5ccccc5)nc4-c4ccccc4)O[C@@H]3CC[C@@]2(C)[C@@H]1C/C=C1/C(=O)OC[C@H]1O (some centres not stated)
active: [1] -87% | [2] -70.4% | [3] -18.8% | [4] -60.8% | [5] -88.5% | [6] -26.8% | [7] -100% | [8] -93.8% | [9] -84.2%

c1ccc(-c2csc(Nc3cccc(Nc4nc(-c5ccccc5)cs4)c3)n2)cc1
inactive: [1] 30.5% | [2] 39.4% | [3] 48.6% | [4] 58% | [5] 51.2% | [6] 32.1% | [7] 21% | [8] 50.3% | [9] 60.9%

CCOC(=O)COc1c(OC)c(OC)cc2oc(-c3cccc(C(=O)Nc4ccc(Cl)cc4)c3)cc(=O)c12
inactive: [1] 21.5% | [2] 22.9% | [3] 34.6% | [4] 62.3% | [5] 39.9% | [6] 41.1% | [7] 22.3% | [8] 55.1% | [9] 68.6%

Cc1ccc2c(N)c(C(=O)Nc3ccc(OC(F)(F)F)cc3)sc2n1
inactive: [1] 61% | [2] 75.2% | [3] 91.8% | [4] 79.5% | [5] 84.6% | [6] 58.4% | [7] 26% | [8] 61.2% | [9] 85.5%

O=C(N=Nc1c(O)[nH]c2ccc([N+](=O)[O-])cc12)c1ccc2nc(-c3ccccc3)[nH]c2c1
inactive: [1] 105% | [2] 110% | [3] 95.7% | [4] 43.6% | [5] 34.8% | [6] 53.3% | [7] 97.7% | [8] 75.5% | [9] 60.8%

CC1=C(C(=O)OC(C)C)C(c2cccc(O)c2)NC(=S)N1 (configuration not stated)
inactive: [1] 106% | [2] 102% | [3] 105% | [4] 96.8% | [5] 103% | [6] 107% | [7] 98.8% | [8] 91.3% | [9] 103%

O=C1C(=Nc2ccc(F)c(Cl)c2)c2cccc3cccc1c23
active: [1] 8.52% | [2] 5.96%
inactive: [3] 66.5% | [4] 71.2% | [5] 24.7% | [6] 77.9% | [8] 52.8% | [10] 46.9% | [9] 57.9%

COc1ccc2oc3c4[nH]c5ccccc5c4c4c(c3c2c1)C(=O)N(C(=O)OC(C)(C)C)C4=O
active: [1] -23.2% | [2] -32% | [3] -3.78% | [5] 4.43% | [6] -12.9% | [7] -99.3% | [8] -77.3% | [9] -45.5%
inactive: [4] 11.8%

Cc1cc2nc3c4ccccc4n(CCCN(C)C)c3nc2cc1C
active: [1] -10.1% | [2] -3.59% | [3] -97.8% | [4] -8.61% | [5] 1.33% | [6] -32% | [7] -94.4% | [8] -90.4% | [9] -71.1%

From PubChem BioAssay (NCI)
